Rows were chosen to be rich in hits. Some 3.2% of all compounds tested hit in one or more screens of this group.
FBA Mtb inh = Mtb fructose-bisphosphate aldolase inhibition. purified M. tuberculosis FBA, fluorescence read-out. 2.3% of 360,000 active. AID 588726. inhibition, % at 1 µM; in the data active = inhibition above about 27%;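 also: 0% = vehicle and 100% = reference inhibitor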
GDH-TPI counter = GDH-TPI coupled enzyme inhibition counter-screen; GDH-TPI coupled enzyme counterscreen, NADH absorbance; inhibition, % at 4.8 µM; 1.2% of 360,000 active; AID 588335; in the data active = inhibition above about 30%;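 also: 0% = DMSO wells and 100% = wells lacking the enzyme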
TcdB GH inh = inhibitors of Clostridioides difficile toxin B glycohydrolase; AID 652162; inhibition, % at 9.99 µM; TcdB glycohydrolase enzymatic assay, plate reader; 0.24% of 350,000 active; in the data active = inhibition above about 10%
Y pestis TopoI = inhibitors of Yersinia pestis topoisomerase I; 0.064% of 360,000 active; activity, % at 10 µM; Y. pestis Topo-I cleavage product accumulation, plate reader; in the data active = activity above about 50%, passing the limit was not always enough
PrPC TRFRET = reduces human prion protein on the cell surface | P04156 | 0.43% of 370,000 active | inhibition, % at 13.8 µM | cell surface PrPC, TR-FRET read-out; in the data active = inhibition above about 24%; also: 0% = median of the test wells and 100% = reference compound wells
PrPC confirm = cell surface PrPC inhibition, TR-FRET confirmation; shares compounds with PrPC TRFRET; cell surface PrPC level; inhibition, % at 13.8 µM; 65% of 1,500 active; AID 743200; in the data active = inhibition above about 25%
LD9 tox = LD9 cell cytotoxicity, PrPc inhibitor counter-screen. shares compounds with PrPC TRFRET. 29% of 1,500 active. AID 743201. inhibition, % at 13.8 µM. LD9 cells cytotoxicity, luminescence viability; in the data active = inhibition above about 9.5%
The depositor's hits bear a star; / = no result given; + = active, no number.

SMILES | FBA Mtb inh | GDH-TPI counter | TcdB GH inh | Y pestis TopoI | PrPC TRFRET | PrPC confirm | LD9 tox
C[C@H](O)C#Cc1cnc2c(c1)C(=O)N([C@@H](C)CO)C[C@H](C)[C@H](CN(C)C(=O)c1ccccc1F)O2 | / | / | -1 | / | / | / | /
O=S(=O)(Nc1ccc(Cc2ccncc2)cc1)c1ccc(Cl)cc1 | 2 | -1 | 2 | 1 | 40* | 38* | -1
COc1cccc2cc(C(=O)C3=C(O)C(=O)N(CCN(C)C)C3c3ccc(Cl)cc3)oc12 (configuration not stated) | -1 | 12 | 0 | -3 | 41* | 52* | -3
CS(=O)(=O)N1CC2(C1)[C@@H](c1ccccc1)[C@@H](CO)N2Cc1ccccn1 | / | / | -6 | / | / | / | /
O=C(O)c1cc2ccc(O)cc2oc1=O | / | 17 | 0 | 1 | -6 | / | /
COC(=O)/C(C(C)=O)=C(/C=C/C=C/N(C)C)N(C)C | -11 | 3 | 2 | 4 | 50* | 7 | 4
CC(=O)Nc1ccc(-c2ccnc(-c3ccc(NC(C)=O)cc3)n2)cc1 | 1 | 7 | -3 | -1 | 58* | 56* | -5
NC(Cc1ccc(Cl)cc1)c1csc(NC(=O)NCCc2ccccc2)n1 (configuration not stated) | 2 | -3 | 1 | 6 | -11 | / | /
Cc1cc2cc(CNC(=S)NCc3ccccc3)ccc2n1C | 7 | 4 | 1 | 2 | 31* | 29* | -7
CN(C)CC(=O)N[C@H]1CC[C@@H](CCn2cc(C3CCCCC3)nn2)O[C@@H]1CO | / | / | 0 | / | / | / | /
C[C@@H]1CN([C@@H](C)CO)C(=O)c2cc(C#C[C@@H](C)O)cnc2O[C@H]1CN(C)Cc1cccc(C(=O)O)c1 | / | / | 0 | / | / | / | /
COCCn1c(=NC(=O)c2sc3ccccc3c2Cl)sc2cc(S(N)(=O)=O)ccc21 | 4 | 29 | 1 | 9 | 4 | / | /
COc1ccc(-c2cc3nc(-c4ccccc4)cc(N4CCN(C(=O)c5ccsc5)CC4)n3n2)cc1 | 3 | -3 | 2 | 37 | -1 | / | /
C[C@@H]1CN([C@@H](C)CO)C(=O)c2cc(NC(=O)C3CC3)ccc2O[C@@H]1CN(C)Cc1ccc2c(c1)OCO2 | / | / | 0 | / | / | / | /
CCCn1c(N)c(C(=O)CSc2nnc(N)s2)c(=O)[nH]c1=O | 4 | -3 | -2 | 7 | 42* | 43* | 4
CCC(=O)N1CC2(C1)[C@H](c1ccc(-c3ccc(F)cc3)cc1)[C@H](CO)N2C(=O)CC | / | / | 0 | / | / | / | /
COc1ccc(OC(F)(F)F)cc1CC1(C)C(=O)Nc2ccc(S(=O)(=O)NC3CCCCC3)cc21 (configuration not stated) | 2 | 9 | 1 | 21 | 36* | 29* | -1
CN(C)CC(=O)Nc1ccc2c(c1)[C@@H]1C[C@@H](CC(=O)N(C)C)O[C@H](CO)[C@@H]1O2 | / | / | 0 | / | / | / | /
C[C@H]1CCCCO[C@H](CN(C)C(=O)Nc2ccc(C(F)(F)F)cc2)[C@@H](C)CN([C@@H](C)CO)C(=O)c2cc(NC(=O)Nc3cccc4ccccc34)ccc2O1 | / | / | 1 | / | / | / | /
CCCN1C(=O)c2[nH]nc(-c3cc(Cl)c(C)cc3O)c2C1c1ccc(O)c(OC)c1 (configuration not stated) | -1 | 4 | 1 | -8 | 26* | 10 | -7
COC(=O)c1cccc(Nc2c3c(nc4ccccc24)CCC3)c1 | 3 | 12 | 1 | -1 | 29* | 30* | 12*
COc1ccc2[nH]c3c(=S)nc[nH]c3c2c1 | 13 | 16 | 1 | 1 | 85* | 104* | 1
Cc1ccc(CNc2cnccn2)s1 | 1 | -2 | 1 | -2 | -1 | / | /
COc1cc(OC)cc(C(=O)Nc2cccc3ccccc23)c1 | -2 | 6 | -1 | -13 | 3 | / | /
COc1ccc(-c2cnnn2-c2ccc(NC(=O)c3ccc(S(=O)(=O)N4CCCCC4)cc3)cc2)cc1OC | 4 | 9 | 1 | 3 | 32* | 19 | -13
SMILES | FBA Mtb inh | GDH-TPI counter | TcdB GH inh | Y pestis TopoI | PrPC TRFRET | PrPC confirm | LD9 tox
C[C@H](O)C#Cc1cnc2c(c1)C(=O)N([C@@H](C)CO)C[C@H](C)[C@H](CN(C)Cc1cccc(F)c1)O2 | / | / | 0 | / | / | / | /
Cc1cc(C)cc(NC(=O)C2CCCN2S(=O)(=O)c2ccc3c(c2)C(C)(C)C(=O)N3C)c1 (configuration not stated) | 3 | 6 | 2 | 7 | 37* | 19 | -4
CCC1(C)Cc2ccccc2-c2[nH]c(=S)[nH]c(=O)c21 (configuration not stated) | 1 | -4 | 2 | 2 | 90* | 120* | -8
NC(=S)c1cn(C2OC(CO)C(O)C2O)c2ncnc(N)c12 (configuration not stated) | 1 | 3 | -1 | 0 | 28* | 37* | 37*
COc1ccc(C2/C(=C(\O)c3ccc4c(c3)OCCO4)C(=O)C(=O)N2Cc2cccnc2)cc1 (configuration not stated) | 2 | 28 | -2 | -1 | 0 | / | /
CO[C@H]([C@H](C)/C=C/N(C)C=O)[C@@H](C)C(=O)CC[C@H](C)[C@H](O)[C@H](C)[C@H]1OC(=O)/C=C/C(C)=C/[C@H](O)[C@H](OC)C[C@@H]2C=CC[C@@H](C[C@H](OC)[C@@H](CO)[C@@H](OC)C[C@@H](OC)[C@@H]1C)O2 | / | / | / | / | 37* | 32* | 23*
O=C(C[C@@H]1C[C@@H]2c3cc(NC(=O)Cc4ccncc4)ccc3O[C@@H]2[C@H](CO)O1)NCc1cccnc1 | / | / | 1 | / | / | / | /
Cc1cc(C(=O)N2CCN(C/C=C/c3ccccc3)CC2)cs1 | 0 | -4 | 1 | 25 | / | / | /
COc1ccc(NC(=O)Nc2ccc3c(c2)C(=O)N([C@H](C)CO)C[C@H](C)[C@H](CN(C)C(=O)Nc2ccccc2)OCCCC[C@H](C)O3)cc1 | / | / | -1 | / | / | / | /
CC(=O)OC1C(O)C(C)OC(OC2C(OC(=O)C3CCC4C(C3)OC3(CC(OC(=O)/C=C/c5ccccc5)C(C)CO3)C43CO3)OC(C)C(O)C2OC(C)=O)C1O (configuration not stated) | -2 | 0 | 0 | 27 | 86* | 98* | 67*
Cc1ccc(S(=O)(=O)Nc2cccc3c2O[C@H](CN(C)Cc2ccccc2)[C@@H](C)CN([C@@H](C)CO)C3=O)cc1 | / | / | 1 | / | / | / | /
CCCCC1=CC2=C(c3ccco3)C(=O)C(C)(OC(=O)c3ccc(OC)cc3)C(=O)C2=CN1CCc1ccccn1 (configuration not stated) | -2 | 8 | 0 | -1 | 26* | 33* | -3
CO[C@H]([C@H](C)/C=C/N(C)C=O)[C@@H](C)C(O)CC[C@H](C)[C@H](O)[C@H](C)[C@H]1OC(=O)/C=C/C(C)=C/C[C@H](O)C[C@@H]2C=CC[C@@H](C[C@H](OC)[C@@]3(CO3)[C@@H](OC)C[C@@H](OC)[C@@H]1C)O2 (some centres not stated) | / | / | / | / | 26* | 24 | 25*
O=S(=O)(Nc1ccc(Cc2ccncc2)cc1)c1ccc(Br)cc1 | -1 | -1 | / | -12 | 36* | 31* | 4
O=C(Nc1ccc(N2CCN(C(=O)c3ccco3)CC2)cc1)c1ccc2c(c1)OCO2 | -1 | 8 | / | 11 | 25* | 15 | 3
COC(=O)c1c(NC(=O)CCc2ccc(C)o2)sc(C)c1C | 7 | 9 | / | 5 | 0 | / | /
Clc1ccc(CNc2ccccn2)cc1 | 0 | -2 | -1 | 6 | -1 | / | /
O=C(COc1ccc2ccccc2c1Br)Nc1ccncc1 | -1 | -7 | 0 | 23 | 60* | 69* | 8
Cc1nc2ccc(Br)cc2c2c1CC(CO)O2 (configuration not stated) | 5 | -3 | -1 | 5 | 29* | 35* | -6

Screening results (PubChem)
